The list is not random: actives were taken first. Their share in the collection is about 6.1%.
Hsp90 Hop PPI: changes Hsp90-Hop TPR2A binding signal, up or down | AlphaScreen TPR2A-His6 binding biotin-Hsp90 C-terminal peptide | Potency, µM (top dose mostly 57 µM) | 71,000 tested, 0.44% active; active means well fitted curve in either direction with a large enough effect; inconclusive means small, poorly fitted or top-dose-only effect, or another doubt
ERK AVP inh: inhibitors of vasopressin-stimulated ERK signaling pathway; 72,000 tested, 0.99% active; Potency, µM (highest dose often 57.5 µM), hits mostly inhibitors; HEK293-V1b, vasopressin-stimulated pERK AlphaScreen; further: nearly all actives have a fitted effect of over 55% in size
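qHTS, compounds titrated on V1b-expressing HEK293 cells. Preincubation 30 min at 37C, vasopressin 25 nM for 5 min, lysis 10 min, bead incubation 5 hr at room temperature.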
Tau fil binding: binds recombinant human tau filaments; P10636; recombinant tau filaments, thioflavin S fluorescence, 15 h; filaments grown with octadecylsulfate alongside compound; Potency, µM (doses to about 57.1 µM); 71,000 tested, 2% active;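 further: actives lower thioflavin S fluorescence by blocking filaments or displacing dye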
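Thioflavine S fluorescence (ex 450, em 510 nm) reports filaments formed from 1 uM human tau plus 30 uM ODS over 15 h at 37 C (10 mM HEPES pH 7.4, 100 mM NaCl, 5 mM DTT); compounds displacing dye or blocking filaments lower signal.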
PK Bst: alters activity of Bacillus stearothermophilus pyruvate kinase | purified pyruvate kinase, luminescence ATP production; ribose 5-phosphate activator present at AC10 | Potency, µM | 51,000 tested, 1.2% active | AID 361; in the data active means potency below about 11 µM; inconclusive means mostly about 12 µM to 25 µM;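 the screen sought inhibitors and activators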
15-hLO inh: 15-hLO (ALOX15) enzyme inhibition; P16050; purified 15hLO-1, xylenol orange hydroperoxide absorbance; Potency, µM (series often up to 57.1 µM), actives largely listed as inhibitors; 74,000 tested, 1.4% active; further: nearly all actives have a fitted effect of over 55% in size
Target sequence (P16050 whole entry, looked up): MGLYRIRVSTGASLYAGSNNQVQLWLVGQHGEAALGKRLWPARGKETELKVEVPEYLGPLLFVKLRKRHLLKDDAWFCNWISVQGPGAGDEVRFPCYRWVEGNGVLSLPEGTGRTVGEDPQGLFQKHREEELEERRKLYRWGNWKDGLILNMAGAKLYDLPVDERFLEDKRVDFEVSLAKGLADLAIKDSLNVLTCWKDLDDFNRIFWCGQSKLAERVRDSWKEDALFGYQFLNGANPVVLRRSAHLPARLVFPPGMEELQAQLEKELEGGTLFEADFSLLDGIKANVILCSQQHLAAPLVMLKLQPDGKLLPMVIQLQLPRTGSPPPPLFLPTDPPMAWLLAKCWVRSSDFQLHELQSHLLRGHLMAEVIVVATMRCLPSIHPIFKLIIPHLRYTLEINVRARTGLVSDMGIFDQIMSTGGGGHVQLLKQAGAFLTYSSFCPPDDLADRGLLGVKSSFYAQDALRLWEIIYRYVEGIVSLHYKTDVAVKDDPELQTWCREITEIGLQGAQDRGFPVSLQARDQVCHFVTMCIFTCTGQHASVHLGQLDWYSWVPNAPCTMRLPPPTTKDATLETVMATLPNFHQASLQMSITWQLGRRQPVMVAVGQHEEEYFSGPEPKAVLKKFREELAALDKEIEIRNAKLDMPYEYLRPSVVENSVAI
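Purified human 15hLO-1 (40 nM) in 25 mM Hepes pH 7.5, 0.01% Triton X-100, preincubated 15 min RT with compound, then 50 uM arachidonic acid for 6 min. Hydroperoxide read by ferrous/xylenol orange, 30 min; 573/405 nm absorbance ratio gave progress.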
Luciferase inh: firefly luciferase inhibition. P08659. purified firefly luciferase, luminescence, 8 min. Potency, µM (highest dose often 57.1 µM), actives largely listed as inhibitors. 72,000 tested, 2.2% active. AID 411; further: nearly all actives have a fitted effect of over 40% in size
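Here, luciferase activity is measured as luminescence following an 8 min room-temperature reaction at 10 uM ATP, pH 7.2. Every library sample is titrated.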
Numbers stand for hits; - = inactive; ? = inconclusive; . = no result shown; [ ] = remark or other dose. Unless noted, the call rests on the fitted dose curve; in most records, active means well fitted curve in the direction sought with a large enough effect; inconclusive means small, poorly fitted or top-dose-only effect, or another doubt; inactive means no such curve, though single readings can be large; an effect the other way counts as inactive or inconclusive.

SMILES | Hsp90 Hop PPI | ERK AVP inh | Tau fil binding | PK Bst | 15-hLO inh | Luciferase inh
Nc1ccn([C@H]2CC[C@H](CO)O2)c(=O)n1 | - | . | - | . | . | -
Nc1cc(C(=O)O)ccc1Nc1ccccc1 | -[11 µM] | - | -[11.4 µM] | . | -[11.4 µM] | -
Cc1ccc2nc(NC(=O)c3cccs3)sc2c1 | - | - | - | 4.21 | - | 2µM
c1coc(C2Nc3cccc4cccc(c34)N2)c1 | - | ? | 6.31µM | . | 1.58µM | -
NC(N)=Nc1nc(CSCC/C(N)=N\S(N)(=O)=O)cs1 | . | - | . | . | - | .
COCCn1c(=O)c(-c2ccc(Cl)cc2)nc2cnc(Nc3ccccc3)nc21 | - | - | - | . | - | -[11.4 µM]
CSc1ccc(NC(=O)Nc2cc(C)ccn2)cc1 | -[11 µM] | -[11.5 µM] | -[11.4 µM] | . | -[11.4 µM] | 2.51µM
CCCOC(=O)c1ccc(NC(=O)c2cnccn2)cc1 | - | - | - | - | - | -
COc1cccc2c1C(=O)c1c(O)c3c(c(O)c1C2=O)C[C@@](O)(C(=O)CO)C[C@@H]3O[C@H]1C[C@H](N)[C@H](O)[C@H](C)O1 | . | ? | . | - | - | -
COc1ccccc1-c1nc(-c2ccncc2)no1 | - | - | - | - | - | 20µM
CCSc1nnc(NC(=O)c2cccs2)s1 | - | - | - | . | - | -
COc1cc2c(C#N)c(N3CCOCC3)nc(N)c2c(N)n1 | - | - | - | . | - | ?
CCOc1ccccc1N1CCN(S(=O)(=O)c2ccc3c4c(cccc24)C(=O)N3)CC1 | - | - | 15.8µM | - | - | -
O=C(c1ccncc1)N1CCC[C@@]2(CCN(c3ccccn3)C2)C1 | - | - | - | . | - | -[11.4 µM]
CC(=O)N(C)c1nc(-c2ccc(Cl)cc2)cs1 | - | - | - | - | - | -
COc1ccc(N2CCN(c3oc(COc4ccccc4)nc3C#N)CC2)cc1 | 13µM | - | ? | - | - | -
CCN1CCN(c2cc(C)c3cc(NC(=O)c4ccncc4)ccc3n2)CC1 | - | - | 16µM | . | - | -
COC(=O)N(/C=C/c1ccc(OC)cc1)CCc1ccc(OC)c(OC)c1 | . | -[11.5 µM] | . | . | -[11.4 µM] | .
CCCN1Cc2cccc(C(=O)Nc3ccc(CN4CCCC4)cc3)c2C1=O | - | - | - | - | - | 20µM
COc1ccc(NC(=O)N2CC3(CCN(C(=O)c4ccncc4)CC3)C2)cc1 | - | - | - | . | - | -[11.4 µM]
O=C1Nc2ccc(S(=O)(=O)N3CCOCC3)c3cccc1c23 | - | - | - | - | - | -
O=C(Nc1ccc(Cl)cc1C(=O)Nc1ccncc1)c1ccco1 | - | ? | - | . | 2.51µM | -
Cc1ccc(-c2noc(-c3ccccc3Br)n2)cc1 | ? | - | - | . | - | 3.2µM
Nc1[nH]c(=O)nc2c1ncn2[C@H]1O[C@@H](CO)[C@@H](O)[C@@H]1O | -[11 µM] | -[11.5 µM] | -[11.4 µM] | . | -[11.4 µM] | -[11.4 µM]
Cc1ccc(S(=O)(=O)CCC(=O)OCC(=O)N2CC(=O)Nc3ccccc32)cc1 | - | - | - | . | - | -
SMILES | Hsp90 Hop PPI | ERK AVP inh | Tau fil binding | PK Bst | 15-hLO inh | Luciferase inh
CC(C)NC(=O)N1CC2(CCN(C(=O)c3ccncc3)CC2)C1 | - | - | - | . | - | -[11.4 µM]
Cc1nc2cc(NC(=O)Nc3ccc(N4CCOCC4)cc3)ccc2n1C | - | - | 25.1µM | - | - | -
CCC(=O)N1CCN(c2ccc(NC(=O)c3cc4ccccc4o3)cc2Cl)CC1 | - | 32µM | - | - | - | -
Cc1nc2cnc(N(C)C)nc2n(Cc2cccs2)c1=O | - | - | - | . | - | -[11.4 µM]
COc1ccc(NC(=O)c2ccc(S(=O)(=O)N(C)C)cc2)cc1OC | ? | - | - | - | - | -
Cn1c(=O)c(-c2cc(F)cc(F)c2)nc2cnc(N3CCNCC3)nc21 | - | - | 5µM | . | - | -[11.4 µM]
c1cnc2c(c1)ccc1cccnc12 | 0.631µM | -[11.5 µM] | -[11.4 µM] | . | - | -[11.4 µM]
COc1ccc(NC(=O)Nc2cc(C)ccn2)cc1 | - | - | - | . | - | 1.58µM
CCOC(=O)C1=C(C)NC(C)=C(C(=O)OCC)C1 | - | - | - | - | 10µM | -
CC(C)C1C(C#N)=C(N)Oc2n[nH]c(-c3cccs3)c21 (stereo not given) | - | 16µM | - | - | ? | -
CCOC(=O)c1c(C)[nH]c2ccc3c(c12)CN1CCc2cc(OC)ccc2[C@@H]1O3 | - | - | 2.5µM | . | - | -
Cc1cc(N2CCCCC2)n2ncc(-c3ccc(Cl)cc3)c2n1 | 25.1µM | - | - | - | - | 12.6µM
CCOC(=O)N/N=C1/C[C@@H](O)[C@@H](O)[C@@H]2[C@@H]3C(=O)N([C@@H](C)c4ccccc4)C(=O)[C@H]3CC[C@@H]12 | . | -[11.5 µM] | . | . | -[11.4 µM] | -[11.4 µM]
COc1cccc(-c2cc(NCc3ccccc3)ncn2)c1 | - | 5µM | - | . | - | -[2.29 µM]
CCOCC(=O)Nc1nc2ccc(C)cc2s1 | ? | - | - | . | - | 25µM
Cc1cc2c(nc1C)CCCN2CC(O)CN1CCCc2nc(C)c(C)cc21 | . | -[11.5 µM] | . | . | -[11.4 µM] | -[11.4 µM]
O=C(O)/C=C\c1ccc(O)c(O)c1 | - | - | - | . | - | -[11.4 µM]
Brc1ccc(-c2nc(-c3ccccc3)no2)o1 | - | - | - | - | - | 12.6µM
COc1cc2nc(NCCN3CCOCC3)n3nc(-c4ccccc4)nc3c2cc1OC | - | - | - | - | - | -
CC#CCOCC/C=C1/c2ccccc2C(OC)C1C (stereo not given) | . | -[11.5 µM] | . | . | -[11.4 µM] | .
COc1ccc(CC(NC(C)=O)C(=O)NC2CCN(c3nc(C)cc(C)c3C#N)CC2)c(OC)c1 (stereo not given) | - | - | - | - | 25.1µM | -
O=C(Nc1ccc2nn(-c3ccccc3)nc2c1)c1ccc2c(c1)OCCO2 | - | 16µM | - | . | - | -
Cc1noc(C)c1-c1cncnc1N(C)Cc1ccco1 | - | - | - | . | - | -[2.29 µM]
c1csc(CNc2ccnc(-c3ccoc3)n2)c1 | ? | - | - | . | 20µM | -[2.29 µM]
CCn1c(=O)cc(OCC(=O)Nc2ccccc2N2CCN(C)CC2)c2ccccc21 | - | - | - | . | - | -
SMILES | Hsp90 Hop PPI | ERK AVP inh | Tau fil binding | PK Bst | 15-hLO inh | Luciferase inh
O=C(Nc1ccc2c(c1)OCO2)c1cccc(Cl)c1 | - | - | - | . | - | 13µM
Cc1ccc(-c2nc3cc(N)ccc3o2)cc1 | - | - | - | . | - | 2.51µM
Cc1ccnc(NC(=O)Nc2ccc3c(c2)N(C)C(=O)CS3)c1 | - | ? | - | - | - | -
C/C(C[n+]1ccccc1)=N\N=C(N)N | -[11 µM] | -[11.5 µM] | -[11.4 µM] | . | -[11.4 µM] | -[11.4 µM]
O=C(NCCOc1ccccc1)c1ccc2c(c1)OCO2 | - | - | - | 8.1 | - | 6.3µM
CN1CCN(c2ncc3nc(-c4cc(F)cc(F)c4)c(=O)n(Cc4cccs4)c3n2)CC1 | - | - | 3.2µM | . | - | -[11.4 µM]
CO[C@H]1COC(=O)[C@@H](Cc2ccccc2)NC(=O)[C@@H](C)COC(=O)C/C=C\[C@@H]1C | . | -[11.5 µM] | . | . | -[11.4 µM] | -[11.4 µM]

Screening data from PubChem BioAssay.
